The test system of assay [1] is Plasmodium falciparum Sir2 (PF13_0152, Sir2A). Put plainly: Plasmodium falciparum Sir2A binding compounds – biochemical, small-molecule microarray, 635 nm fluorescence, primary screen (AID 1098).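 Note: score merges spot fluorescence intensity with its signal-to-noise ratio.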 To be noted: fluorescence 635 nm, higher = more signal.
Assay [2] can be described thus: probe aDKK1 binding to arrayed compounds – biochemical, biotinylated probe, 635/667 nm fluorescence, primary screen (AID 1099).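 Note: score merges 667nm spot fluorescence with signal to noise across triplicate slides.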 The conditions noted are these: small-molecule microarray, higher = more signal.
Assay [3] is described as follows: probe aCHRDL2 binding to arrayed compounds – biochemical, biotinylated probe, 635/667 nm fluorescence, primary screen (AID 1100). To be noted: small-molecule microarray, higher = more signal.
The nature of assay [4]: change in splice reporter luminescence, either direction, cell-based, HEK293, spliceosome inhibition project, primary screen (AID 1101).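 Note: HEK293 cells carrying a splicing-competent luciferase reporter gene; test concentration not given here.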 To be noted: HEK293 splicing luciferase reporter, 24 h, higher = more signal, called active from +8 up or from −8 down. (In general: Reporter assays use an easily measured gene product as a stand-in for the process of interest.)
The target of assay [5] is Fibroblast growth factor 10 (Homo sapiens) (UniProt O15520). Put plainly: compounds binding fibroblast growth factor 10 – biochemical, small-molecule microarray, 635 nm fluorescence, primary screen (AID 1102). To be noted: FGF10 binding, fluorescence 635 nm, higher = more signal.
Assay [6] has as its system glycogen synthase kinase-3 (GSK3A per assay name; protocol says GSK3B). Description: compounds binding glycogen synthase kinase-3 – biochemical, small-molecule microarray, 635 nm fluorescence, GSK3A, primary screen (AID 1103). Note: the record names both GSK3A and GSK3B. To be noted: fluorescence 635 nm, higher = more signal.
The target in assay [7] is Epidermal growth factor receptor (Homo sapiens) (UniProt P00533). Put plainly: compounds binding epidermal growth factor receptor – biochemical, small-molecule microarray, 635 nm fluorescence, primary screen (AID 1104).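 Note: score merges 667 nm emission intensity with spot signal to noise over triplicate slides.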 The conditions noted are these: EGFR binding, higher = more signal.
The target of assay [8] is Follistatin-related protein 3 (Homo sapiens) (UniProt O95633). Description: compounds binding follistatin-related protein 3 – biochemical, small-molecule microarray, 635 nm fluorescence, primary screen (AID 1105).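 Note: score merges emission near 667 nm and signal to noise per printed spot across three slides.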 The conditions noted are these: FSTL3 binding, higher = more signal.
The target in assay [9] is Dickkopf-related protein 1 (Homo sapiens) (UniProt O94907). Put plainly: small molecules binding DKK1 protein – biochemical, small-molecule microarray, 635 nm fluorescence scan, primary screen (AID 1106).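 Note: score merges emission near 667 nm with signal to noise over three replicate slides.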 The conditions noted are these: higher = more signal.
Assay [10] deals with Inhibin beta A chain (activin A). Description: small molecules binding activin A – biochemical, small-molecule microarray, 635 nm fluorescence scan, primary screen (AID 1107).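 Note: mouse activin A protein probed at 4.33 µg/mL on printed slides; score merges bound-protein fluorescence near 667 nm with spot signal-to-noise.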 To be noted: INHBA, higher = more signal.
Assay [11] deals with Human papillomavirus type 1a protein E7 (residues 44-93). Description: small molecules binding HPV E7 44-93 – biochemical, small-molecule microarray, residues 44-93, 635 nm fluorescence, primary screen (AID 1108).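 Note: E7 fragment applied at 1 µg/mL in TBST for 1 h at 4 C; score combines spot fluorescence with its signal to noise ratio.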 The conditions noted are these: fluorescence 635 nm, higher = more signal.
Assay [12] can be described thus: hepatitis C replication reporter changes, two-sided – Huh7 cells, luciferase reporter, HCV replication inhibitor project, primary screen (AID 1109).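 Note: huh7 hepatoma cells harbouring a luciferase neomycin HCV replicon reporter; luciferase luminescence as measure of HCV replicon replication; test concentration not given here.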 To be noted: Huh7 HCV replicon luciferase reporter, 48 h; higher = more signal.
The target in assay [13] is Left-right determination factor 2 (Homo sapiens) (UniProt O00292). Description: small molecules binding LEFTY2 protein – biochemical, small-molecule microarray, 635 nm fluorescence scan, primary screen (AID 1110). The conditions noted are these: higher = more signal.
Assay [14] deals with Calmodulin-1 (Homo sapiens) (UniProt P0DP23). Description: small molecules binding calmodulin-1 with EGTA – biochemical, small-molecule microarray, Cy5-labelled CALM1, profiling panel (AID 1111).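 Note: labelled calmodulin applied in Tris saline Tween buffer holding calcium plus EGTA and DTT.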 To be noted: Cy5-CALM1 binding fluorescence, higher = more signal.
Assay [15] has the same target. Put plainly: small molecules binding Ca-loaded calmodulin-1 – biochemical, small-molecule microarray, Cy5-labelled CALM1, plus calcium, artefact control for SMM control-protein annotation, profiling panel (AID 1112).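 Note: score merges spot fluorescence with signal to noise from triplicate slides.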 To be noted: Cy5-CALM1 binding fluorescence, higher = more signal.
Assay [16] in a line: probe aWnt5a binding to arrayed compounds – biochemical, biotinylated probe, 635/667 nm fluorescence, primary screen (AID 1113).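 Note: score merges 667 nm fluorescence intensity with signal-to-noise per printed feature.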 The conditions noted are these: small-molecule microarray, higher = more signal.
The nature of assay [17]: probe aShh binding to arrayed compounds – biochemical, biotinylated probe, 635/667 nm fluorescence, primary screen (AID 1114).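 Note: probe is biotin-labelled aShh protein from a stem cell growth factor screen; measures binding of labelled protein to compounds printed on the slide; score merges feature fluorescence at 667 nm with signal-to-noise.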 To be noted: small-molecule microarray, higher = more signal.
A short description of assay [18]: probe aNog binding to arrayed compounds – biochemical, biotinylated probe, 635/667 nm fluorescence, primary screen (AID 1115).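 Note: probe is biotinylated aNog protein used at 0.15 µg/mL for 1 h at 4 C; z-score combines 667 nm fluorescence of each spot with its signal to noise.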 The conditions noted are these: small-molecule microarray, higher = more signal.
Assay [19] addresses Torsin-1A-interacting protein 1 (Homo sapiens) (UniProt Q5JTV8). Description: compound microarray binding of lysate hLAP1 – cell lysate, small-molecule microarray, COS7 lysate, 635/667 nm fluorescence, primary screen (AID 1116). To be noted: 635 nm fluorescence, higher = more signal.
Assay [20] deals with Alpha-bungarotoxin (Bungarus multicinctus) (UniProt P60615). Put plainly: compounds binding labelled alpha-BTX control protein – biochemical, small-molecule microarray, Alexa647 label, 635/667 nm fluorescence, artefact control for SMM control protein annotation, profiling panel (AID 1117). The conditions noted are these: alpha-BTX-A647 binding fluorescence, higher = more signal.

The source made the active and inactive calls.

Chain of Torsin-1A-interacting protein 1 (Homo sapiens) (Q5JTV8 whole entry, looked up): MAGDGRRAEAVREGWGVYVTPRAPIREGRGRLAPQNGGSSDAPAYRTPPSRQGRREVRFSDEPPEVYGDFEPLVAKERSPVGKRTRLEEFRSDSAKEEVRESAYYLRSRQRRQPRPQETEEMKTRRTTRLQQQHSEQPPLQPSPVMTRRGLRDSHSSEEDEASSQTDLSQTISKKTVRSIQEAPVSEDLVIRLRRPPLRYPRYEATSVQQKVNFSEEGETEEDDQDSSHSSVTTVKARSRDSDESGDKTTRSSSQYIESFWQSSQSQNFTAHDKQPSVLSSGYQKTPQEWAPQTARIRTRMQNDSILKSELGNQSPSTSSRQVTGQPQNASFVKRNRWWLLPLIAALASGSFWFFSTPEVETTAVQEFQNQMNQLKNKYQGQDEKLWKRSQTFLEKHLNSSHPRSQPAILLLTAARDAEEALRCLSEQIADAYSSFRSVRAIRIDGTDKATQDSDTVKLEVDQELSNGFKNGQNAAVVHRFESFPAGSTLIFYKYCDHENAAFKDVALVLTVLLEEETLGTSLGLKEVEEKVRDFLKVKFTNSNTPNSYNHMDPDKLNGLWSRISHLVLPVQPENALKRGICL
Chain of Left-right determination factor 2 (Homo sapiens) (O00292 whole entry, looked up): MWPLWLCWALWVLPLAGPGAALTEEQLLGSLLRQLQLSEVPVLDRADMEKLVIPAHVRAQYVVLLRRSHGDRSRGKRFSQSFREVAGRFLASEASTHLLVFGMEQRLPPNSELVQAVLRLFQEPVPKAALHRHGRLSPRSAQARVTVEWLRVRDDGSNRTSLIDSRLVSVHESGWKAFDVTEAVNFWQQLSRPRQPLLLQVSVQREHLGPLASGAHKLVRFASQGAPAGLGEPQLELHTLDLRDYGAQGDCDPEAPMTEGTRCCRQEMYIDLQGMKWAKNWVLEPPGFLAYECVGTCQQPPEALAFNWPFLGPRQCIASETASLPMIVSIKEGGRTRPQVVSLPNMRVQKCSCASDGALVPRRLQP
Chain of Alpha-bungarotoxin (Bungarus multicinctus) (P60615 whole entry, looked up): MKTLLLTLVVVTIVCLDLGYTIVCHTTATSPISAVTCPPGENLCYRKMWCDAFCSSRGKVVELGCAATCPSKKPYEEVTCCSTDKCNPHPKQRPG
Chain of Follistatin-related protein 3 (Homo sapiens) (O95633 whole entry, looked up): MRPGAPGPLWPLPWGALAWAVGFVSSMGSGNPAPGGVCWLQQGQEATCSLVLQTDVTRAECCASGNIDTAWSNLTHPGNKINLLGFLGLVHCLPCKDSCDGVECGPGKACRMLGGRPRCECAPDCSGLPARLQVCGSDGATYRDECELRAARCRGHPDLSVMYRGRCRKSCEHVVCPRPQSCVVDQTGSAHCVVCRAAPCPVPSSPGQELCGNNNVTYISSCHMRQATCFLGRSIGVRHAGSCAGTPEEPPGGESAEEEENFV
Chain of Fibroblast growth factor 10 (Homo sapiens) (O15520 whole entry, looked up): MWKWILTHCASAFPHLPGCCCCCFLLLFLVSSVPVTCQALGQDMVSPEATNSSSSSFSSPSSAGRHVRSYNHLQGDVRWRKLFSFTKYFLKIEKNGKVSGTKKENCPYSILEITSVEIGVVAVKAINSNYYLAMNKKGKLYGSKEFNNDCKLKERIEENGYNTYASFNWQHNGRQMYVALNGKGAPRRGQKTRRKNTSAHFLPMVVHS
Chain of Epidermal growth factor receptor (Homo sapiens) (P00533 whole entry, looked up): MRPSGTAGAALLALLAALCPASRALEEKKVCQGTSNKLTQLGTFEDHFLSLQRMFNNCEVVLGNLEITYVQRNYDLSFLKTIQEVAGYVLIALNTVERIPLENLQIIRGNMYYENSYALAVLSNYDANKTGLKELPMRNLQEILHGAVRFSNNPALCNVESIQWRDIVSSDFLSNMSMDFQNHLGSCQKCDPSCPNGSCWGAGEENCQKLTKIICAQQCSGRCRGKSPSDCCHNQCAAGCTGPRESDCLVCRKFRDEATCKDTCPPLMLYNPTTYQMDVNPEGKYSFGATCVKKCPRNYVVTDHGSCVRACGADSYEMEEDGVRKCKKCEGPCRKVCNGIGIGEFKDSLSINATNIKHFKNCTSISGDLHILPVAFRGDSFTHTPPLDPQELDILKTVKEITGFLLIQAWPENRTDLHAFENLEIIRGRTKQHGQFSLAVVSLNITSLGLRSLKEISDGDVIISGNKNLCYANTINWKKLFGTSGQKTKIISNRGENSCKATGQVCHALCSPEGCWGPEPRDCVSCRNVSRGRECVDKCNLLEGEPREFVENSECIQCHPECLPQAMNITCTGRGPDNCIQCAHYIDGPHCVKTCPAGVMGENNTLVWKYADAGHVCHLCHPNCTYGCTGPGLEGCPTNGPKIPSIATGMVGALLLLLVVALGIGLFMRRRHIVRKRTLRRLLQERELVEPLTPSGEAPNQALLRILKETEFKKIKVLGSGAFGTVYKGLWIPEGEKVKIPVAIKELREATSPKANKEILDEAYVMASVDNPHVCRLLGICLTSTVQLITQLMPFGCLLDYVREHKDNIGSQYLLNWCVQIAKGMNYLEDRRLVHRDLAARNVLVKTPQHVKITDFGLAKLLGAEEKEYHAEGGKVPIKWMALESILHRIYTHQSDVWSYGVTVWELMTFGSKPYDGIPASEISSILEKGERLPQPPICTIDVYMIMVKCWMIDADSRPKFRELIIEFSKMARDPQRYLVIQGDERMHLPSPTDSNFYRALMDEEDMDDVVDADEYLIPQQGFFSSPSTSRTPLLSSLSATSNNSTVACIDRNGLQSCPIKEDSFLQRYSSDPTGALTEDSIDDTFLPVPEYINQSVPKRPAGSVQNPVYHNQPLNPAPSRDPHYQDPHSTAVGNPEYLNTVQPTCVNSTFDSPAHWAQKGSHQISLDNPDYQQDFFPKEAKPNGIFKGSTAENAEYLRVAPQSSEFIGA
Chain of Dickkopf-related protein 1 (Homo sapiens) (O94907 whole entry, looked up): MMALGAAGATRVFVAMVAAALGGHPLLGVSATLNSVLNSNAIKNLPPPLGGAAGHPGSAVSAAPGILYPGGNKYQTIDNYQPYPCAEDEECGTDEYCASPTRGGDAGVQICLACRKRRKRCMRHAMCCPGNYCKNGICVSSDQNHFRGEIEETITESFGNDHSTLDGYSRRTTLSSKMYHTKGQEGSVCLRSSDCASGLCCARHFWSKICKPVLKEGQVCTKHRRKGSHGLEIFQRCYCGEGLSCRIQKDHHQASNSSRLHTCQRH

On to `CCOC(=O)C1=CC[C@@H](c2ccc(OCc3ccccc3)c(OC)c2)N(S(=O)(=O)c2ccc(C)cc2)[C@H]1c1ccc(SC)cc1`, for which the composite z-score stood at 1.26 in assay [1]; 0.842 in [2]; 1.04 in assay [3]; 1.1 in assay [5]; 0.587 in [6]; 0.838 in assay [7]. Also, the composite z-score in assay [8] is 1.12; in assay [9] it was 0.174; in [10], 0.994; in assay [11], 1.4; in assay [13], 0.458; in assay [14], 1.23. For the same molecule, the composite z-score in [15] is 0.298; in assay [16], 0.155; in [17], 0.0659; in assay [18] it was 1.1; in assay [19], 0.746; in assay [20] it was 0.573. In addition, the z-score is 0.236 (inactive) in assay [4] and -1.75 in assay [12].
Regarding `O=C(NCC(F)(F)F)[C@@H]1c2ccccc2C(=O)N(Cc2cc(F)cc(C(F)(F)F)c2)[C@H]1c1ccc(CO)cc1`, the composite z-score is 0.251 in assay [1]; -0.0632 in assay [2]; 0.941 in assay [3]; -0.788 in [5]; -0.587 in assay [6]; -1.12 in assay [7]. Further, the composite z-score in assay [8] is -1.29; in [9] it was -1.39; in assay [10], -0.53; in [11] it was 0.463; in [13] it was -1.53; in assay [14], 0.152. Moreover, the composite z-score in assay [15] is 0.712; in [16], -0.096; in assay [17], -0.0709; in assay [18], -0.074; in assay [19], -0.468; in [20], -0.758. Besides, the z-score is 0.408 (inactive) in [4] and -0.661 in [12].
For `O=C1OCC=C[C@H]2OC34C=CCN(Cn5nnc6ccccc65)C(=O)[C@H]3N(CCCO)C(=O)[C@@H]4[C@@H]12` (stereo not given in full), the composite z-score in assay [1] was -0.0241; in [2], -0.0481; in assay [3], 0.368; in [5] it was -0.21; in [6], -1.08; in assay [7] it was -0.577. Further, the composite z-score was -1.39 in assay [8]; -0.448 in assay [9]; 0.839 in assay [10]; -0.408 in assay [11]; -0.573 in [13]; -0.0941 in assay [14]. Moreover, the composite z-score in assay [15] was 0.449; in assay [16], -0.26; in [17], 0.381; in assay [18], 0.0517; in assay [19], 0.529; in assay [20] it was -1.11. Moreover, the z-score was -1.26 (inactive) in assay [4] and 0.424 in assay [12].
Consider `C[C@H]1NC(=O)[C@@]23C(=O)N[C@@H](Cc4ccccc4)C2[C@H](C)[C@@]2(C)O[C@H]2C3/C=C/C/C=C\CNC(=O)[C@H](Cc2ccccc2)NC1=O` (stereo not given in full), for which the composite z-score in assay [1] was 1.29; in assay [2] it was -0.354; in assay [3] it was -0.427; in assay [5] it was 0.932; in [6], 0.138; in [7] it was 0.199. The composite z-score came out at 1.01 in assay [8]; 0.689 in assay [9]; 1.34 in assay [10]; 0.395 in assay [11]; 0.154 in [13]; 0.15 in assay [14]. The composite z-score was -0.849 in [15]; -0.0445 in assay [16]; -0.0533 in assay [17]; -0.196 in assay [18]; -0.285 in assay [19]; 0.107 in assay [20]. Also, the figures for the z-score in assay [4] and in assay [12] were 0.106 (inactive) and -1.02, respectively.
Regarding `COC(=O)C(CC#Cc1ccc2c(c1)[C@]1(C(=O)N2)[C@H](C(=O)N2CCN(c3ncccn3)CC2)[C@H]2C(=O)O[C@H](c3ccccc3)[C@H](c3ccccc3)N2[C@@H]1c1ccc(OCCO)cc1)C(=O)OC`, the composite z-score in assay [1] was 1.22; in [2], 0.0224; in assay [3] it was -0.0434; in assay [5], 1.17; in assay [6], 0.994; in assay [7], 0.68. The composite z-score in assay [8] was 1.39; in assay [9], 0.612; in assay [10] it was 0.0693; in assay [11] it was 1.45; in [13], 0.839; in assay [14], 0.918. Moreover, the composite z-score in [15] is 0.245; in assay [16], -0.0792; in [17] it was -0.144; in [18], 0.0574; in [19], 0.624; in assay [20], 2.21. The z-score in assay [4] was -0.152 (inactive); in [12], -1.7.
With `CC(C)[Si](C#C[Si](C(C)C)(C(C)C)C(C)C)(O[C@H](C)c1cn([C@H](CO)Cc2ccccc2)nn1)C(C)C`, the composite z-score in [1] is 0.107; in assay [2], -0.229; in [3], -0.316; in [5] it was 0.0848; in assay [6] it was 0.229; in assay [7] it was 0.0255. Also, the composite z-score in [8] is -0.0447; in [9] it was 0.377; in assay [10], 0.201; in assay [11], 0.534; in assay [13], 0.182; in [14] it was -0.0641. The composite z-score in assay [15] is -0.393; in [16], -0.0924; in [17], -0.0977; in assay [18], -0.122; in assay [19], 0.227; in assay [20], -0.0846. In addition, the values for the z-score in assay [4] and in assay [12] were -0.0126 (inactive) and -0.677, respectively.

Values taken from PubChem BioAssay.
